Where “and” joins values, the source holds several entries; their conditions need not be identical. Identical values can stand only once. The source holds several records for some structures; these can differ, active in one and inactive in another. Calls of active or inactive are those of the source. The calls were made as follows: active = hit-call score of the fitted dose curve at least 0.9, where 1 is the maximum; inactive = score below 0.9.
Tests used:
Details in all cases: mRNA level, 48 h; actives raise or lower the signal
[1] = read-out: Cytochrome P450 (CYP24A1), CYP24A1 (gene 1591); assay: LTEA_HepaRG_CYP24A1: Life Technologies and Expression Analysis (LTEA) Assay for Cytochrome P450 (CYP24A1) using HepaRG (AID 2283478)
Summary of the method: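 mRNA of CYP24A1 quantified by TaqMan qRT-PCR (ACTB/GAPDH/POLR2A normalization) after 48 h chemical exposure of HepaRG cells, top concentration 100 uM, half-log steps, 0.5% DMSO vehicle, duplicates. Curves fitted bidirectionally against DMSO baseline.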

[2] = read-out: Cytochrome P450 (CYP1A2), CYP1A2 (gene 1544); assay: LTEA_HepaRG_CYP1A2: Life Technologies and Expression Analysis (LTEA) Assay for Cytochrome P450 (CYP1A2) using HepaRG (AID 2283479)
Summary of the method: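 CYP1A2 transcript measured by TaqMan qRT-PCR against three housekeeping genes after 48-hour chemical exposure of HepaRG cells. Eight-point half-log series topping at 100 uM in 0.5% DMSO, duplicates; gain or loss fitted relative to vehicle.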

[3] = read-out: cysteine-aspartic acid protease (CASP8), CASP8 (gene 841); assay: LTEA_HepaRG_CASP8: Life Technologies and Expression Analysis (LTEA) Assay for cysteine-aspartic acid protease (CASP8) using HepaRG (AID 2283480)
Summary of the method: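 CASP8 transcript measured by TaqMan qRT-PCR with ACTB/GAPDH/POLR2A normalization, after 48 h chemical exposure of HepaRG cells in serum-free induction medium. Eight concentrations, top 100 uM, half-log steps, 0.5% DMSO vehicle; fits in both directions versus DMSO.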

[4] = read-out: Cytochrome P450 (CYP2B6), CYP2B6 (gene 1555); assay: LTEA_HepaRG_CYP2B6: Life Technologies and Expression Analysis (LTEA) Assay for Cytochrome P450 (CYP2B6) using HepaRG (AID 2283481)
Summary of the method: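 CYP2B6 transcript level quantified by qRT-PCR against three housekeeping genes, fitted bidirectionally relative to DMSO. HepaRG cultures received chemicals for 48 h, 8-point half-log series from 100 uM in 0.5% DMSO, duplicate wells, serum-free induction medium.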

[5] = read-out: CYP2C8 (gene 1558); assay: LTEA_HepaRG_CYP2C8: Life Technologies and Expression Analysis (LTEA) Assay for CYP2C8 using HepaRG (AID 2283483)
Summary of the method: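 CYP2C8 expression measured by TaqMan qRT-PCR and normalized to three housekeeping genes. HepaRG cultures were treated for 48 h with an eight-point half-log series topping at 100 uM, vehicle 0.5% DMSO, duplicates; fitted both directions against DMSO.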

[6] = read-out: CYP2C9 (gene 1559); assay: LTEA_HepaRG_CYP2C9: Life Technologies and Expression Analysis (LTEA) Assay for CYP2C9 using HepaRG (AID 2283484)
Summary of the method: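 CYP2C9 transcript level, quantified by TaqMan qRT-PCR against three housekeeping genes, was fitted bidirectionally relative to 0.5% DMSO. HepaRG cultures were treated 48 h, in duplicate, at eight half-log concentrations topping at 100 uM.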

[7] = read-out: CYP2E1 (gene 1571); assay: LTEA_HepaRG_CYP2E1: Life Technologies and Expression Analysis (LTEA) Assay for CYP2E1 using HepaRG (AID 2283485)
Summary of the method: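 CYP2E1 transcript measured by Fluidigm qRT-PCR against three housekeeping genes in human HepaRG cells treated 48 h (top 100 uM, half-log steps, 0.5% DMSO vehicle). Gain or loss fitted relative to DMSO baseline.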

[8] = read-out: CYP4A11 (gene 1579); assay: LTEA_HepaRG_CYP4A11: Life Technologies and Expression Analysis (LTEA) Assay for CYP4A11 using HepaRG (AID 2283486)
Summary of the method: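 Readout is CYP4A11 transcript level by qRT-PCR, normalized to three housekeeping genes and fitted bidirectionally against 0.5% DMSO. Human HepaRG cells were treated 48 h, in duplicate, with an 8-point half-log series topping at 100 uM.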

[9] = read-out: Cytochrome P450 3A4 (Homo sapiens) (UniProt P08684); assay: LTEA_HepaRG_CYP3A4: Life Technologies and Expression Analysis (LTEA) Assay for CYP3A4 using HepaRG (AID 2283487)
Summary of the method: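 Differentiated HepaRG cells in serum-free induction medium exposed in duplicate for 48 h to 8 half-log concentrations up to 100 uM in 0.5% DMSO. CYP3A4 mRNA measured by qRT-PCR normalized to ACTB, GAPDH and POLR2A; bidirectional fit versus DMSO.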

[10] = read-out: Pro-epidermal growth factor (Homo sapiens) (UniProt P01133); assay: LTEA_HepaRG_EGF: Life Technologies and Expression Analysis (LTEA) Assay for Epidermal growth factor (EGF) using HepaRG (AID 2283489)
Summary of the method: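 EGF transcript measured by Fluidigm TaqMan qRT-PCR with three housekeeping genes for normalization, 48 h after dosing HepaRG cultures in duplicate (top 100 uM, half-log steps, 0.5% DMSO vehicle). Gain or loss relative to DMSO fitted.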

[11] = read-out: Early growth response protein 1 (EGR1) transcription factor, EGR1 (gene 1958); assay: LTEA_HepaRG_EGR1: Life Technologies and Expression Analysis (LTEA) Assay for Early growth response protein 1 (EGR1) transcription factor using HepaRG (AID 2283490)
Summary of the method: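 EGR1 transcript levels quantified by qRT-PCR (Fluidigm arrays) against three housekeeping genes after 48 h chemical exposure of HepaRG cells. Eight-point half-log series topping at 100 uM, 0.5% DMSO vehicle, analyzed for gain or loss.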

[12] = read-out: Ezrin (EZR), EZR (gene 7430); assay: LTEA_HepaRG_EZR: Life Technologies and Expression Analysis (LTEA) Assay for Ezrin (EZR) using HepaRG (AID 2283491)
Summary of the method: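 Differentiated human HepaRG cells, 48 h after plating, were exposed in serum-free induction medium for 48 hours to eight half-log concentrations up to 100 uM in 0.5% DMSO. EZR mRNA was measured by TaqMan qRT-PCR, normalized to ACTB, GAPDH and POLR2A, and fitted bidirectionally against DMSO.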

[13] = read-out: Cytochrome P450 3A7 (Homo sapiens) (UniProt P24462); assay: LTEA_HepaRG_CYP3A7: Life Technologies and Expression Analysis (LTEA) Assay for CYP3A7 using HepaRG (AID 2283492)
Summary of the method: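 CYP3A7 transcript measured by qRT-PCR (ACTB, GAPDH, POLR2A normalization) after 48 h chemical exposure of HepaRG cells in duplicate. Eight half-log concentrations, maximum 100 uM, 0.5% DMSO vehicle; bidirectional curve fitting against DMSO baseline.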

[14] = read-out: CYP3A5 (gene 1577); assay: LTEA_HepaRG_CYP3A5: Life Technologies and Expression Analysis (LTEA) Assay for CYP3A5 using HepaRG (AID 2283493)
Summary of the method: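 mRNA levels were quantified by qRT-PCR on Fluidigm arrays and normalized to three housekeeping genes. Differentiated HepaRG cells received 48 h exposure (top 100 uM, half-log steps, 0.5% DMSO vehicle, duplicate); bidirectional fitting versus DMSO.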

[15] = read-out: Fatty Acid-Binding Protein 1 (FABP1), FABP1 (gene 2168); assay: LTEA_HepaRG_FABP1: Life Technologies and Expression Analysis (LTEA) Assay for Fatty Acid-Binding Protein 1 (FABP1) using HepaRG (AID 2283494)
Summary of the method: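 FABP1 expression by TaqMan qRT-PCR, normalised to three housekeeping genes, in HepaRG cells after 48 h chemical treatment. Eight-point half-log series topping at 100 uM in 0.5% DMSO, duplicates; gain or loss fitted relative to vehicle.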

[16] = read-out: Cytochrome P450 4A22 (Homo sapiens) (UniProt Q5TCH4); assay: LTEA_HepaRG_CYP4A22: Life Technologies and Expression Analysis (LTEA) Assay for Cytochrome P450 4A22 (CYP4A22) using HepaRG (AID 2283495)
Summary of the method: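 Gene expression measured by qRT-PCR against three housekeeping genes (ACTB, GAPDH, POLR2A), with gain or loss fitted relative to 0.5% DMSO vehicle. HepaRG cultures received 48 h chemical treatment, top concentration 100 uM, half-log steps, duplicate wells.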

[17] = read-out: Cytochrome P450 7A1 (Homo sapiens) (UniProt P22680); assay: LTEA_HepaRG_CYP7A1: Life Technologies and Expression Analysis (LTEA) Assay for Cytochrome P450 7A1 (CYP7A1) using HepaRG (AID 2283496)
Summary of the method: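 HepaRG, 48 h exposure, 8-pt half-log series from 100 uM, 0.5% DMSO vehicle, duplicates. Readout: TaqMan qRT-PCR mRNA vs three housekeeping genes; bidirectional curve fit against DMSO baseline.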

[18] = read-out: Glutathione S-Transferase (GSTA2), GSTA2 (gene 2939); assay: LTEA_HepaRG_GSTA2: Life Technologies and Expression Analysis (LTEA) Assay for Glutathione S-Transferase (GSTA2) using HepaRG (AID 2283497)
Summary of the method: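 GSTA2 transcript levels came from Fluidigm TaqMan qRT-PCR normalized to three housekeeping genes, fitted in both directions against DMSO. HepaRG cultures received chemicals for 48 h in serum-free induction medium (0.5% DMSO), 8 half-log concentrations up to 100 uM, duplicate.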

[19] = read-out: DNA damage-inducible transcript 3 (DDIT3), DDIT3 (gene 1649); assay: LTEA_HepaRG_DDIT3: Life Technologies and Expression Analysis (LTEA) Assay for DNA damage-inducible transcript 3 (DDIT3) using HepaRG (AID 2283488)
Summary of the method: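 DDIT3 transcript was quantified by qRT-PCR with ACTB/GAPDH/POLR2A normalization after 48 h chemical treatment of differentiated HepaRG cells in 0.5% DMSO. Dosing was eight-point, half-log, top 100 uM, duplicate wells. Curves fitted bidirectionally versus DMSO.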

[20] = read-out: Cytochrome P450 2C19 (Homo sapiens) (UniProt P33261); assay: LTEA_HepaRG_CYP2C19: Life Technologies and Expression Analysis (LTEA) Assay for CYP2C19 using HepaRG (AID 2283482)
Summary of the method: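 CYP2C19 transcript levels by qRT-PCR, normalized to three housekeeping genes, in HepaRG cells after 48 h chemical exposure. Eight-point half-log series topping at 100 uM, 0.5% DMSO vehicle. Increases and decreases both fitted against DMSO.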

Measured: AC50

Cytochrome P450 3A7 (Homo sapiens), sequence (P24462 whole entry, looked up): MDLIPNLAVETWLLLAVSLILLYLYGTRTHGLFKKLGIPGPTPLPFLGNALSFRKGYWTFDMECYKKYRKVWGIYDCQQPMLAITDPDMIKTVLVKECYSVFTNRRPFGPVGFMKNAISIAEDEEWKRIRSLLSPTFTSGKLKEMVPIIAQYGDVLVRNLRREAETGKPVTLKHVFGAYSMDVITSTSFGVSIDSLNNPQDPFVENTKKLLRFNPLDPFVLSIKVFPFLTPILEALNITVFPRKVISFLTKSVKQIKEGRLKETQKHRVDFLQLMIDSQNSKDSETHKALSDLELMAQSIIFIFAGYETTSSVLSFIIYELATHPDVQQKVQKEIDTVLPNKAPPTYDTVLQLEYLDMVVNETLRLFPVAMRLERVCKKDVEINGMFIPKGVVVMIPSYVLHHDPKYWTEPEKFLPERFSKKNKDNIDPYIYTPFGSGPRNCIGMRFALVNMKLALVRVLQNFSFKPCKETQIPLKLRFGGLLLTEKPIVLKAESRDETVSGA
Cytochrome P450 2C19 (Homo sapiens), sequence (P33261 whole entry, looked up): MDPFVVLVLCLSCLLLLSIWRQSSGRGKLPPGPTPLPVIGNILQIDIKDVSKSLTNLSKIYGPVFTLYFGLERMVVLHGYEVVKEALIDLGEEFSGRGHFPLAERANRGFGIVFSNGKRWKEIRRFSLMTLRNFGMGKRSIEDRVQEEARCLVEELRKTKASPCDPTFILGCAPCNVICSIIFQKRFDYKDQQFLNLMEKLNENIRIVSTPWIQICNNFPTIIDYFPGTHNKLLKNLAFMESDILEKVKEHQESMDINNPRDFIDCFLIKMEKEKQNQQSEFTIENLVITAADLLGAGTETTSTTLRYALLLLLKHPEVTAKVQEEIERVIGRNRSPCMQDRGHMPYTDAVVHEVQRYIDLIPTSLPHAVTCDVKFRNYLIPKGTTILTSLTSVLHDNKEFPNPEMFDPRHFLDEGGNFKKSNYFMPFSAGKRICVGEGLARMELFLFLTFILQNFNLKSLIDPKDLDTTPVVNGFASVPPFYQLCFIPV
Cytochrome P450 3A4 (Homo sapiens), sequence (P08684 whole entry, looked up): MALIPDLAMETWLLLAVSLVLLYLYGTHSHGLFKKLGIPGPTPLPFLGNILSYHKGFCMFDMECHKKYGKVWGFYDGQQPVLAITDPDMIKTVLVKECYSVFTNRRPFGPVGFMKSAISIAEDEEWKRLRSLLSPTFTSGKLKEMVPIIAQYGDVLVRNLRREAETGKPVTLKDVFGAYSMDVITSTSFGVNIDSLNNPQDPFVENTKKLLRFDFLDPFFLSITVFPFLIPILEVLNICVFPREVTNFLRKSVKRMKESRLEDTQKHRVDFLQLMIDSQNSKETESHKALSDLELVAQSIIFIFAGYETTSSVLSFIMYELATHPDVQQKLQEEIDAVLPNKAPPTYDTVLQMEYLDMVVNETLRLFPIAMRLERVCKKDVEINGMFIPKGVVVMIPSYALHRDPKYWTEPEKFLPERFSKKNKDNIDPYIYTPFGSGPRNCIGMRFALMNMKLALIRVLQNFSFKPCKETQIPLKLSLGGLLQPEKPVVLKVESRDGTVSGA

CCOC(=O)COc1cc(-n2ncc(C(F)(F)F)c(C)c2=O)c(F)cc1Cl
active: [4] 50 µM | [9] 50 µM | [13] 28.9 µM
not listed: [19] | [20]
inactive: all other assays above

C[C@]12CC[C@@H]3c4ccc(O)cc4C[C@@H](CCCCCCCCCS(=O)CCCC(F)(F)C(F)(F)F)[C@H]3[C@@H]1CC[C@@H]2O (some centres not stated)
active: [4] 29.9 µM | [5] 32.6 µM | [6] 28.7 µM | [7] 20.2 µM | [8] 30.9 µM | [9] 31.1 µM | [19] 9.92 µM | [10] 0.0848 µM | [11] 0.119 µM | [13] 24.9 µM | [14] 15.7 µM | [15] 25.8 µM | [17] 15 µM | [18] 28.1 µM
inactive: [1] | [2] | [12] | [16]

Oc1ccc(C(c2ccc(O)cc2)C(Cl)(Cl)Cl)cc1
inactive: [1] | [2] | [10] | [16] | [17]
active: [4] 81.1 µM | [20] 78.4 µM | [5] 93.2 µM | [6] 93.1 µM | [7] 93.8 µM | [8] 93.2 µM | [9] 78.7 µM | [11] 77.7 µM | [12] 80.9 µM | [13] 79.8 µM | [14] 70.7 µM | [15] 94.3 µM | [18] 78.2 µM

CC(C)(c1ccc(O)cc1)c1ccc(O)cc1
inactive: [1] | [5] | [6] | [7] | [8] | [9] | [10] | [11] | [12] | [13] | [14] | [15] | [16] | [17] | [18]
active: [2] 50 µM | [4] 50 µM and 31.1 µM and 64.4 µM | [6] 9.92 µM | [15] 50 µM

O=C(Nc1ccc([N+](=O)[O-])cc1Cl)c1cc(Cl)ccc1O
active: [2] 0.744 µM | [4] 3.89 µM | [20] 2.22 µM | [5] 3.94 µM | [6] 3.21 µM | [7] 2.07 µM | [8] 3.41 µM | [10] 12.1 µM | [11] 1.76 µM | [14] 7.24 µM | [15] 2.25 µM | [16] 14.2 µM | [17] 13.6 µM | [18] 2.84 µM
inactive: [1] | [12]

C#CCOC(=O)[C@@H](C)Oc1ccc(Oc2ncc(Cl)cc2F)cc1
active: [8] 19 µM | [13] 50 µM | [15] 64.4 µM | [16] 13.2 µM
not listed: [3] | [19]
inactive: all other assays above
